D1 agonist: human D1 receptor agonism. activation, % at 2 µM. HEK293 T-REx D1 cells, calcium flux, agonist mode. AID 504660. hit rate 1% among 360,000; also: 0% is about no effect
Target sequence (P21728 whole entry, looked up): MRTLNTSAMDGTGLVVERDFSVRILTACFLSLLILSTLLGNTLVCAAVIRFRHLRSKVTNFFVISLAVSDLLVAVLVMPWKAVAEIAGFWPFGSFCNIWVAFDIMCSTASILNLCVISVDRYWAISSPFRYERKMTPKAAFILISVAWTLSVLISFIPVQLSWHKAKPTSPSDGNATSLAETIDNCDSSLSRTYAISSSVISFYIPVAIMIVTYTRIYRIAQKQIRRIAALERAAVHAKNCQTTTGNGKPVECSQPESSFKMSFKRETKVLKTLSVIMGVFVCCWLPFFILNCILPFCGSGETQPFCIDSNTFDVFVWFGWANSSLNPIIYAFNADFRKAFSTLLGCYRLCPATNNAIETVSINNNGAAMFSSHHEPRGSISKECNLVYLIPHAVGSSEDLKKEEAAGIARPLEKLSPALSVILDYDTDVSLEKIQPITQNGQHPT
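Agonism was scored from calcium flux recorded over 180 s (1 read/s) after pintool compound addition, following a 10-cycle baseline. Cells were inducible force-coupled HEK293 TREx D1, plated overnight at 30 C and loaded with no-wash calcium dye.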
D1 PAM: enhances dopamine response at the human D1 receptor; potentiation, % at 10 µM; hit rate 0.036% among 360,000; HEK293 TREx D1 cells, calcium flux, dopamine EC20 potentiation; P21728; in the data active = potentiation above about 30%; also: 0% is about no effect
TRHR PAM: TRH receptor (human) allosteric enhancement | P34981 | TRHR cells, fluo-8 calcium fluorescence, EC20 TRH enhancement | enhancement, % at 2 µM | hit rate 0.66% among 360,000; in the data active = enhancement above about 30%; also: 0% is about no effect
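Enhancer read-out: after compound pinning and an initial kinetic agonist-mode read, an EC20 of TRH (10 nM final) was injected and fluo-8 calcium signal (Ex 480/Em 530) followed at 1 s/cycle for 100 cycles in TRHR-expressing cells.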
TRHR ag: TRH receptor (human) agonism; P34981; TRHR cells, calcium flux fluo-8, FDSS agonist mode; activation, % at 2 µM; hit rate 0.18% among 360,000; also: 0% is about no effect
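Read-out: compound-evoked intracellular calcium rise in TRHR cells, fluo-8 dye, kinetic FDSS fluorescence at 1 s/cycle following a 10-cycle baseline. Cells cultured overnight before dye loading (30 min–1.5 h, RT).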
D1 antag: antagonists of human D1 dopamine receptor; hit rate 3.2% among 360,000; P21728; activity change, negative = inhibition, % at 10 µM; HEK293 TREx D1 cells, calcium flux, dopamine EC80; hits give low values; AID 504652; in the data active = activity change below about -30%; also: % is scaled to controls: 0 for no effect and ±100 for the full control effect
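Allosteric or orthosteric antagonism assessed as attenuation of the calcium response to EC80 dopamine, added 180 s after compound, in induced HEK293 Trex D1 cells loaded with no-wash calcium dye.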
Active calls of the source: *; . = no result given; ! = a repeat was not active. Only some compounds are listed: those with a hit (about 4.7% of all), similar ones and a draw of the others. Rule as the data show it, unless noted: active = activation above about 30%; inactive = the rest.

SMILES | D1 agonist | D1 PAM | TRHR PAM | TRHR ag | D1 antag
CCN1CCN(c2cc(C)c3cc(NC(=O)/C=C/c4ccc(OCCC(C)C)cc4)ccc3n2)CC1 | 0.2 | 0.1 | 2.9 | 0.0 | -9.1
COc1ccc(S(=O)(=O)c2c(Nc3c(C)cccc3C)sc(C(=O)c3ccc4c(c3)OCO4)c2N)cc1 | 31.4* | -0.8 | 4.5 | 1.3 | 12.8
Cc1nnc(NC(=O)c2ccco2)s1 | 0.3 | -3.3 | 0.9 | 0.5 | -52.5*
CCN(c1ccccc1)S(=O)(=O)c1ccc(NC(=O)c2nc(S(C)(=O)=O)ncc2Cl)cc1 | 1.6 | -6.6 | -0.9 | 1.1 | -34.4*
COc1ccccc1C(=O)Nc1ccnn1C1CCN(C(C)CSC)CC1 (configuration not stated) | 1.0 | -6.1 | -2.7 | 0.5 | -39.6*
COc1ccc(C(=O)NCc2ccccc2CN2CCCC2)cc1S(=O)(=O)N1CCOCC1 | 0.7 | -19.4 | 4.4 | 0.3 | -57.3*
Nc1nc(COc2ccc(Cl)cc2)cs1 | 1.1 | 3.4 | 38.2* | -0.4 | -5.1
O=C(CCN1CCN(c2ccc(F)cc2)CC1)Nc1ccccc1F | 3.3 | 4.5 | 0.7 | 0.0 | 7.1
CCOCCCN(Cc1ccco1)S(=O)(=O)c1csc(C(N)=O)c1 | 1.2 | -8.6 | -1.9 | 0.2 | -49.9*
O=C(COc1ccccc1)Nc1ccc(NC(=O)c2ccco2)cc1 | 4.2 | -3.3 | -4.1 | 0.2 | -73.3*
O=C(Cc1cccs1)N1CCN=C1SCc1ccccc1F | 0.3 | -5.2 | 2.5 | -0.1 | -36.3*
OCCC1CN(C/C=C/c2ccco2)CCN1Cc1ccccc1 (configuration not stated) | 5.0 | 3.6 | 8.2 | 0.4 | 11.3
CCOc1ccccc1OCCn1nc2ccccc2n1 | 4.0 | 0.8 | -4.2 | -0.4 | 5.7
CCOc1cccc(CC(=O)N2CCc3c([nH]c4ccccc34)C2c2ccccc2)c1OCC (configuration not stated) | 0.6 | -0.5 | -0.7 | 0.3 | 13.4
COc1ccc(NS(=O)(=O)c2csc(C(=O)Nc3ccccc3)c2)cc1 | 17.5 | -4.7 | 0.4 | -0.9 | -42.0*
CSc1ncc(Cl)c(C(=O)Nc2nnc(SC)s2)n1 | 0.9 | 0.7 | 0.5 | 0.1 | 8.4
Cc1ccc(C(C)C)c(OCC(O)CN2CCc3ccccc3C2)c1 (configuration not stated) | 26.8 | -0.1 | 4.5 | 1.3 | -7.5
COCc1[nH]nc2c1C(c1c(F)cccc1Cl)C(C#N)=C(N)O2 (configuration not stated) | 5.2 | -3.8 | 4.4 | 0.0 | -4.4
COc1ccccc1CNCCSc1nnnn1C | -0.4 | -0.9 | 1.9 | 0.7 | 7.2
Cc1cc(C)c(-c2csc(NC(=O)/C=C/c3cccs3)n2)c(C)c1 | 2.2 | -1.8 | -0.8 | 1.0 | -36.9*
COc1cc(OC)cc(C(=O)N2CCN(C(=O)c3ccc(-c4ccccc4)cc3)CC2)c1 | 0.5 | 2.6 | 36.1* | 0.0 | -1.1
CC1=C(c2ccc(C(C)C)cc2)S(=O)(=O)NC1=NCc1ccccc1Br | 7.4 | -0.1 | -2.9 | 1.4 | 2.9
Cc1nc2ncnn2c(N2CCN(C(=O)c3cccc(F)c3)CC2)c1Cc1ccccc1 | 2.1 | -4.5 | -7.8 | -1.3 | -91.1*
CCc1ccc(CNC(=O)COc2cc(=O)n(CC)c3ccccc23)cc1 | -0.5 | 0.2 | -0.5 | 0.0 | 10.0
CC(C)(C)OC(=O)N1CCC(c2c(C(=O)Nc3ccc4c(c3)OCCO4)cnn2-c2ccc(Cl)cc2)CC1 | 3.7 | 2.6 | 4.3 | 1.1 | 17.7
SMILES | D1 agonist | D1 PAM | TRHR PAM | TRHR ag | D1 antag
COc1ccc(/C=N/NC(=O)C(C)n2nnc3ccccc32)cc1OC (configuration not stated) | 0.4 | -7.0 | 0.8 | -0.1 | -73.7*
CCCCn1c(O)c(N=Nc2ccccc2O)c2ccccc21 | 30.1* | 2.3 | -5.8 | 8.6 | -0.8
COC(=O)C1=NN(C(=O)c2ccc(C)cc2)C(O)(c2ccc(Cl)cc2)C1 (configuration not stated) | 57.1* | -7.0 | 3.5 | 5.8 | -2.5
CCCNc1nc(Nc2ccc(C)cc2)nc(N2CCCC2)n1 | 4.6 | -23.1 | 19.5 | 1.0 | -35.5*
CC(C)c1ccc(NC(=O)c2cc3c(=O)[nH]c4ccccc4c3n2C)cc1 | 0.6 | 4.2 | 7.4 | 0.5 | 9.7
C=CCc1ccc(OCC(O)CN2CCN(c3ccccc3)CC2)c(OC)c1 (configuration not stated) | 13.8 | -11.3 | -0.2 | -0.4 | -30.9*
O=c1c2ccccc2[nH]c(=S)n1CCCN1CCN(c2ccccc2)CC1 | 1.1 | -9.7 | 0.7 | 0.2 | -58.2*
CCc1ccc(OCC(=O)NNC(=O)c2cc(S(=O)(=O)N3CCOCC3)ccc2N2CCCC2)cc1 | 1.3 | -3.5 | -2.3 | -0.4 | -5.1
N#C/C(=C\c1ccc(O)cc1)C(=O)NCC1CCCO1 (configuration not stated) | 2.4 | -3.4 | -5.5 | 0.3 | -7.2
CN(CC(=O)Nc1cccc(F)c1)CC(=O)Nc1ccccc1Oc1ccccc1 | 3.7 | -4.7 | -7.8 | -0.4 | -9.0
Cc1cc2c(s1)c1cnn(Cc3c(F)cccc3C(F)(F)F)c(=O)c1n2C | 8.9 | -5.7 | -1.4 | -0.6 | -0.9
Cc1ccc(Nc2nc(-c3cccnc3)cs2)cc1Cl | 5.9 | -4.7 | -0.8 | 0.5 | -4.2
CCOc1ccc(S(=O)(=O)N2CCCC(C(=O)NCc3ccncc3)C2)cc1Cl (configuration not stated) | 13.3 | -3.9 | 7.2 | -1.4 | -31.4*
Cc1csc(NC(=O)C2CCN(S(=O)(=O)c3ccccc3F)CC2)n1 | 23.7 | -11.0 | 7.5 | 0.1 | -37.7*
Cc1cc(C)c(Cn2c3ccccc3c3cnn(CC(=O)NCCc4ccccc4)c(=O)c32)c(C)c1 | 1.1 | -0.7 | -6.9 | -0.9 | 7.5
CC1=C(C(=O)Nc2ccccc2C)C(c2cccs2)n2nc(SCc3ccccc3)nc2N1 (configuration not stated) | 7.1 | 0.2 | 5.1 | 0.5 | -8.2
CC(C)(C)c1ccc(C(=O)CS(=O)(=O)c2ccccc2)cc1 | 5.6 | -6.0 | -1.3 | 0.7 | -38.1*
CCCNC(=O)C1CCC(Cn2c(=O)c3sccc3n(Cc3cccc(OC)c3)c2=O)CC1 (configuration not stated) | 1.6 | -7.3 | 52.5* | 0.3 | -2.9
CCc1cccc(NC(=O)C2CCN(C(=O)c3cnn(-c4ccccc4)c3-n3cccc3)CC2)c1 | 4.3 | 1.9 | -3.9 | -1.5 | -7.9
Cc1cc(C)c(S(=O)(=O)NCCc2sc3nc(-c4ccc(F)cc4)nn3c2C)c(C)c1 | 6.5 | -2.3 | -2.1 | 0.7 | .
Cc1ccc(C(=O)Nc2nc(-c3ccc(F)cc3)cs2)o1 | 2.3 | -6.1 | 11.2 | -0.4 | -47.6*
Cc1ccc(C(=O)Nc2cccc(O)c2)cc1S(=O)(=O)N1CCCCCC1 | 0.5 | -3.2 | -7.1 | 0.4 | -33.4*!
COc1ccccc1CN(C)CC(=O)Nc1cccc2ccccc12 | -3.0 | 8.7 | 4.7 | -0.8 | 7.2
Cc1ccc(N2C(S)=C(C#N)C(=O)NC2c2ccco2)cc1 (configuration not stated) | 2.3 | -5.9 | 0.6 | 0.1 | -47.0*
COc1cc2ncc3c(-c4ccccc4)nn(-c4ccc(C)cc4)c3c2cc1OC | 0.7 | 0.1 | 2.4 | 0.1 | 0.8
COc1cc(/C=C2\SC(=S)N(N3CCOCC3)C2=O)ccc1O | 30.2* | -2.6 | 0.2 | 21.1 | -17.9
